This passage reports CPE inhibition results from PubChem BioAssay AID2391 (Southern Research Specialized Biocontainment Screening …, 2010).

Hit rate of the full screen: of about 310,000 compounds, about 410 (0.13%) were called active. Another 2% or so got no clear call; they are omitted. The list is a sample of the results. Results with a measured potency or affinity are listed apart. Values without a mark were called inactive. The rule behind the calls is not given here.

A short description of the assay: RSV antiviral activity via CPE protection, HEp-2 cells, primary 10 µM value included (AID 2391). Particulars: RSV-induced CPE inhibition, at 10 µM, hits give high values.
As to `COc1cc(C2C(C#N)=C(N)Oc3c2oc(CO)cc3=O)ccc1OC(C)C` (stereo unspecified), the CPE inhibition is 0.67%.

As for `Cc1c(C)c2c(OCC(=O)NCc3ccccn3)cc3c(c2oc1=O)CCC(C)(C)O3`, the CPE inhibition is -0.55%.

In the case of `Cn1c(C(O)c2ccccc2)nc(Cl)c1Cl` (stereo unspecified), the CPE inhibition was 2.93%.

In the case of `COc1ccc(-n2c(=O)c3ccccc3n(CC(=O)NC3CCCC3)c2=O)cc1`, the CPE inhibition is 0.83%.

As to `C#CCOCCOCCOCCNc1nc(N2CCOCC2)nc(N2CCN(C(=O)CCCCCCCCCCNC(=O)[C@@H]([C@H](C)O)n3cc(C)nn3)CC2)n1`, the CPE inhibition was 2.9%.

As to `C#CCOCCOCCOCCNc1nc(N2CCN(C(=O)CCCCCCCCCCNC(=O)[C@H](CCCCN)n3cc(C)nn3)CC2)nc(N2CCN(C(=O)CCCCCCCCCCNC(=O)[C@@H]([C@H](C)O)n3cc(C)nn3)CC2)n1`, the CPE inhibition is 8.35%.

Consider `CCOc1ccc(C(C)=O)cc1Cn1c(=O)oc2ccccc21`, for which the CPE inhibition is 9.32%.

With `O=c1[nH]c(C2CCN(S(=O)(=O)/C=C/c3ccccc3)CC2)nc2c1nnn2Cc1ccccc1`, the CPE inhibition was 76.1%.

Regarding `O=c1[nH]c(C2CCN(S(=O)(=O)c3ccc4c(c3)OCCO4)CC2)nc2c1nnn2Cc1cccc(F)c1`, the CPE inhibition is 67.8%.

As for `O=c1[nH]c(C2CCN(S(=O)(=O)c3ccccc3F)CC2)nc2c1nnn2Cc1ccc(F)cc1`, the CPE inhibition is 39%.

On to `Cc1ccc(Cn2nnc3c(=O)[nH]c(C4CCN(S(=O)(=O)c5ccccc5F)CC4)nc32)cc1`, for which the CPE inhibition was 84.2%.

As for `O=c1[nH]c(C2CCN(S(=O)(=O)c3ccc4c(c3)OCCO4)CC2)nc2c1nnn2Cc1ccc(F)cc1`, the CPE inhibition is 63.7%.

With `O=c1[nH]c(C2CCN(S(=O)(=O)c3ccccc3)CC2)nc2c1nnn2Cc1ccccc1`, the CPE inhibition is 19.1%.

Consider `O=c1[nH]c(C2CCN(S(=O)(=O)c3ccc(F)cc3)CC2)nc2c1nnn2Cc1ccc2c(c1)OCCO2`, for which the CPE inhibition was 64.8%.

As to `Cc1ccc(Cn2nnc3c(=O)[nH]c(C4CCN(S(=O)(=O)c5ccc(F)cc5)CC4)nc32)cc1`, the CPE inhibition is 13.9%.

Regarding `COC(=O)CC(c1ccc(C#N)cc1)n1c(C)ccc1C` (stereo unspecified), the CPE inhibition was -0.14%.

Regarding `Cc1ccccc1COn1nnc2ccc(S(=O)(=O)N3CCOCC3)cc21`, the CPE inhibition was -1.48%.

Consider `O=C(NC1CCCCC1)N1CCN(c2ncccn2)CC1`, for which the CPE inhibition is 2.35%.

In the case of `COc1ccccc1-n1c(SCC(=O)Nc2ccc(Br)cc2)nc(O)cc1=O`, the CPE inhibition is 0.85%.

For the molecule `COC(=O)Nc1ccc(S(=O)(=O)N(CCO)CCO)cc1`, the CPE inhibition is -0.61%.

As to `Cc1cccc(NC(=O)c2ccc(COc3ccc(Cl)cc3Cl)o2)n1`, the CPE inhibition was -0.26%.

For the molecule `O=c1[nH]c(C2CCCN(S(=O)(=O)c3ccccc3)C2)nc2c1nnn2Cc1ccc(OC(F)(F)F)cc1` (stereo unspecified), the CPE inhibition is 1.75%.

As to `CC(C)[N+](C)(C)CC#CC(O)(c1ccccc1)c1ccccc1`, the CPE inhibition was -0.2%.

`N#Cc1ccc(CN2CCN(C(=O)CC(NC(=O)c3ccccc3)c3ccccc3)CC2)cc1` (stereo unspecified): the CPE inhibition was 2.31%.

Take `COC(=O)/C=C1\S/C(=N/NC(=O)c2ccc(OC)cc2)NC1=O`: the CPE inhibition is -1.09%.

As to `C/C(N)=C(/C#N)C(=O)COC(=O)c1ccc(O)cc1`, the CPE inhibition is 1.45%.

Regarding `C/C(N)=C(/C#N)C(=O)COC(=O)c1ccc(C#N)cc1`, the CPE inhibition is 0.83%.

On to `O=C1CC(C(=O)N2CCc3ccccc32)CN1c1ccc(F)cc1` (stereo unspecified), for which the CPE inhibition was 2.7%.

As for `O=C(CNC(=O)c1ccc(Cl)cc1)OCc1nc2ccccc2s1`, the CPE inhibition is 3.12%.

On to `Cc1cc(-c2nc3cccnc3s2)ccc1NS(=O)(=O)c1cccs1`, for which the CPE inhibition is 3.81%.

`Cc1ccc(-c2nc3cccnc3s2)cc1NS(C)(=O)=O`: the CPE inhibition was 0.25%.

With `CCOc1ccc(NC(=O)CN(C)S(=O)(=O)c2ccc(-c3ccc(=O)[nH]n3)s2)cc1`, the CPE inhibition is 3.93%.

On to `CCOC(=O)c1ccc(NC(=S)N2CCSC2c2ccc(OC)cc2)cc1` (stereo unspecified), for which the CPE inhibition was 11.4%.

Take `CCOC(=O)c1ccc(NC(=S)N2CCSC2c2ccc(Cl)cc2)cc1` (stereo unspecified): the CPE inhibition is 52%.

As for `O=C(Cn1ncc2c1-c1ccccc1OC2)N1CCN(Cc2ccccc2)CC1`, the CPE inhibition was -1.42%.

On to `COc1ccc(C(=O)NN2CCCCC2)cc1OC`, for which the CPE inhibition was 1.22%.

For `COc1ccccc1COCC(O)CN1CCN(S(=O)(=O)c2cccc(F)c2)CC1` (stereo unspecified), the CPE inhibition is 0.54%.

For `Cc1ccc(NC(=O)CC(N)=S)cc1`, the CPE inhibition is 0.37%.

Consider `O=C(O)COc1ccc2c3c(c(=O)oc2c1)CCCC3`, for which the CPE inhibition is -1.38%.

With `CC(=O)COc1ccc2c3c(c(=O)oc2c1)CCCC3`, the CPE inhibition is 27%.

Regarding `O=C(O)c1ccccc1NCc1ccco1`, the CPE inhibition is 0.7%.

As for `CC(=O)Nc1ccc(S(=O)(=O)n2cnc3cc(C)c(C)cc32)cc1`, the CPE inhibition was 14.6%.

As to `CCc1ccc(/C(C)=N/NC(=O)CNC(=O)/C=C/c2ccccc2OC)cc1`, the CPE inhibition was 5.6%.

As to `COc1ccc(/C(C)=N/NC(=O)CNC(=O)/C=C/c2ccccc2OC)cc1`, the CPE inhibition was 2.31%.

On to `O=c1cc(CN2CCN(C/C=C/c3ccccc3)CC2)c2cc(O)c(-c3ccccc3)cc2o1`, for which the CPE inhibition was 2.21%.

With `CC(=O)NCCN=C(C)c1sc2ccccc2c1O`, the CPE inhibition was 2.52%.

Consider `CCCCNC(=O)CC1N=C2c3ccccc3N=C(SCC(=O)Nc3ccccc3OC)N2C1=O` (stereo unspecified), for which the CPE inhibition is 8.13%.

On to `CCCCNC(=O)CC1N=C2c3ccccc3N=C(SCC(=O)Nc3cccc(OC)c3)N2C1=O` (stereo unspecified), for which the CPE inhibition is 0.81%.

`Cn1ccnc1SCC(=O)Nc1cccc(S(=O)(=O)N2CCCCC2)c1`: the CPE inhibition was 5.08%.

Turning to `O=C(Nc1nc(-c2ccc(Cl)cc2Cl)cs1)C1CCCO1` (stereo unspecified), the CPE inhibition was 7.12%.

In the case of `COc1ccc(C(=O)NCc2nc3ccccc3[nH]2)cc1OC`, the CPE inhibition is 1.66%.

On to `COc1cc(/C=C/C(=O)NCc2nc3ccccc3[nH]2)cc(OC)c1OC`, for which the CPE inhibition is 3.24%.

For `CCCSC1=C(C#N)C(c2cccs2)CC(=O)N1` (stereo unspecified), the CPE inhibition is 0.6%.

With `CC1=C(C(=O)OC(C)C)C2(O)C(=O)c3ccccc3C2(O)N1` (stereo unspecified), the CPE inhibition was 0.34%.

Turning to `CC(C)CNC(=O)c1cc([N+](=O)[O-])ccc1N1CCCCC1`, the CPE inhibition was 1.62%.

For the molecule `CC12CCC(=O)C=C1CCC1C2C(=O)CC2(C)C1CC[C@]2(O)C(=O)CO` (stereo partly specified), the CPE inhibition was 1.47%.
